Marburg entry = inhibitors of Marburg virus binding or entry into cells | Potency, µM (series often up to 49.2 µM), inactives show at the top dose activity change, negative = inhibition, hits mostly inhibitors | AID 720532 | Marburg virus pseudotype entry/binding inhibition, cell-based | 18,000 compounds, 6.5% hits
Lassa entry = inhibitors of Lassa virus binding or entry into cells. Lassa virus pseudotyped entry inhibition, cell-based qHTS. Potency, µM (top dose mostly 49.2 µM), inactives show top-dose activity change, negative = inhibition, most hits filed as inhibitors. 18,000 compounds, 4.1% hits. AID 720533
Starred values were filed as active, the others as inactive; u = inconclusive; x = not tested or not shown; ! = not active in a repeat; [ ] = remark or other dose. A selection: hits, their analogues and other compounds. The true share with any hit is near 8%. Calls come from the whole dose curve; tested in HEK293 cells. % is set by controls: 0 for no effect and ±100 for the full control effect; potency is the fitted concentration of half-maximal effect.

SMILES	Marburg entry	Lassa entry
C=C1CC[C@@]2(O)[C@H]3Cc4ccc(O)c5c4[C@@]2(CCN3CC2CC2)[C@H]1O5	-12%	-14%
COc1cc2c(cc1O)-c1c(O)c(OC)cc3c1[C@H](C2)N(C)CC3	-28%	4%
COc1ccc(O)c(C(C)(C)C)c1	u	-9%
Cc1ccc(O)c([C@H](CCN(C(C)C)C(C)C)c2ccccc2)c1	10µM*	u
NCCNS(=O)(=O)c1cccc2c(Cl)cccc12	10µM*	u
CN(Cc1cnc2nc(N)nc(N)c2n1)c1ccc(C(=O)N[C@H](CCC(=O)O)C(=O)O)cc1	32µM*	-12%[17.8 µM]
CC(C)=CCCC(C)=CCN1C(=O)[C@@]2(CC(C)=CC[C@@H](C)O2)c2c(Br)cccc21	0%[8.59 µM]	-19%[8.59 µM]
Cc1nc(Nc2ncc(C(=O)Nc3c(C)cccc3Cl)s2)cc(N2CCN(CCO)CC2)n1	13µM*	u
CN1CCCC(CN2c3ccccc3Sc3ccccc32)C1 (configuration not stated)	11µM*	28µM*
O=C(c1cccs1)N1C[C@@H](O)[C@@H](n2cc(C3CC3)nn2)C[C@@H]1c1ccc(Cl)cc1	7%	x
CCCCCC(=O)N1C[C@H](n2cc(C3CC3)nn2)[C@@H](O)C[C@H]1c1ccc(C)cc1	11%	8%
CC(=O)[C@]12C[C@@H]3CCN(C(=O)N[C@@H]1c1ccccc1)[C@@]32C	u	-18%[8.59 µM]
O=C(O)CCC(=O)c1ccc(-c2ccccc2)cc1	0.1µM*!	11%[17.8 µM]
Nc1nc(F)nc2c1ncn2[C@@H]1O[C@H](CO)[C@@H](O)[C@@H]1O	9%	-7%
C=CCOC(=O)C1=C(C)N(CC)C(=O)NC1c1ccccc1 (configuration not stated)	-5%[8.59 µM]	5%[8.59 µM]
CN[C@@]1(c2ccccc2Cl)CCCCC1=O	-13%	-13%
Cn1cc(C2=C(c3cn(CCCSC(=N)N)c4ccccc34)C(=O)NC2=O)c2ccccc21	16µM*	18µM*
COc1ccc2c(c1)[C@@]1(OCCC=C[C@@H]1C)C(=O)N2Cc1ccc(F)cc1	28%[8.59 µM]	40%[8.59 µM]
O=C(OC1Cc2c(O)cc(O)cc2OC1c1cc(O)c(O)c(O)c1)c1cc(O)c(O)c(O)c1 (configuration not stated)	8.9µM*	-1%
CCC1CN2CCC1CC2[C@@H](Oc1cc2ccccc2c2ccccc12)c1ccnc2ccc(O)cc12 (some centres not stated)	42%[8.59 µM]	0%[8.59 µM]
CCOc1cc(N)c(Cl)cc1C(=O)NCC1CN(Cc2ccc(F)cc2)CCO1 (configuration not stated)	11%	-1%
CC[C@H](C)[C@@H]1NC(=O)[C@@H]2CSCCS(=O)(=O)N2C1=O	19%	5%
CSc1nc(C(=O)N2CCc3c(cnc(C)c3CNC(=O)c3ccc4c(c3)OCO4)C2)cs1	-13%	-1%
COc1ccccc1C1=C(Nc2ccccc2)C(=O)NC1=O	19%	26%
C[C@@H]1C[C@@H]([C@H](O)CC2CC(=O)NC(=O)C2)C(=O)[C@@H](C)C1	3.2µM*	2.8µM*
SMILES	Marburg entry	Lassa entry
CC1(C)CN(Cc2cccnc2)C(=O)[C@@H]1CC(=O)Nc1ccc(Br)cc1	u	10%
CCc1cc(C(=O)NCC2Cc3cc(C)cc(-c4cc(C(C)=O)ccc4F)c3O2)n(C)n1 (configuration not stated)	-17%	4%
O=C(NCCCCc1ccccc1)c1cccc(NC(=O)c2ccccc2)c1	-14%	-16%
C=C(C)C[C@@]1(c2ccccc2)Oc2ccccc2C2=NCCN=C21	-21%[8.59 µM]	7%[8.59 µM]
O=C1c2ccccc2C(=O)c2c(O)ccc(O)c21	-2%	2%
C[C@@H]1O[C@H](O[C@@H]2CC[C@@]3(C=O)[C@H]4CC[C@@]5(C)[C@@H](C6=CC(=O)OC6)CC[C@@]5(O)[C@@H]4CC[C@]3(O)C2)C[C@H](O)[C@@H]1O	3.5µM*	3.5µM*
CN(C)c1ccc(-c2nc(N(C)C)c3ccccc3n2)cc1	11µM*	-7%
COc1cc(-c2coc3cc(OC)c(OC)c(OC)c3c2=O)cc(OC)c1OC	2%	-11%

Screening results from PubChem.
